# Test results published in publication PMC11006913.
# Numbering of substitutions follows the chain as printed.
# Legend:
# Assay in all cases: PBM; 200 nM protein, PBS
# Settings in all cases: dsDNA, one strand shown
# [1] = target: HOXB4 (Homo sapiens, UniProt P17483 148-234)
# [2] = target: HOXB9 (Homo sapiens, UniProt P17482 171-250, T197M)
# [3] = target: HOXA4 (Homo sapiens, UniProt Q00056 201-287, W262R)
# [4] = target: HOXC9 (Homo sapiens, UniProt P31274 178-260, K195R)
# [5] = target: HOXA7 (Homo sapiens, UniProt P31268 116-202)
# HOXA7 (Homo sapiens, UniProt P31268 116-202), sequence (P31268 116-202): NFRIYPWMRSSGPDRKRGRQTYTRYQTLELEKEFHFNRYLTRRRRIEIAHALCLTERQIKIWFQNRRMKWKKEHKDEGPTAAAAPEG
# [6] = target: HOXB6 (Homo sapiens, UniProt P17509 132-218, K202E)
# HOXB6 (Homo sapiens, UniProt P17509 132-218, K202E), sequence (P17509 132-218 K202E): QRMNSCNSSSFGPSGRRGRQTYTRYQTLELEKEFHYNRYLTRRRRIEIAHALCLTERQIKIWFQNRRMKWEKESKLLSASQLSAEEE
# [7] = target: HOXA4 (Homo sapiens, UniProt Q00056 201-287, R217L)
# HOXA4 (Homo sapiens, UniProt Q00056 201-287, R217L), sequence (Q00056 201-287 R217L): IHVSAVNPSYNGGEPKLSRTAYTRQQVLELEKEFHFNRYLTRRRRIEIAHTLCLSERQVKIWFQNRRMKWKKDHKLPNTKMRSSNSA
# [8] = target: HOXB9 (Homo sapiens, UniProt P17482 171-250)
# HOXB9 (Homo sapiens, UniProt P17482 171-250), sequence (P17482 171-250): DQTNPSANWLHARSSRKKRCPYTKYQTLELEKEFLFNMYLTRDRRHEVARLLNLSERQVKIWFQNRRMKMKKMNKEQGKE
# [9] = target: HOXB4 (Homo sapiens, UniProt P17483 148-234, V174I)
# HOXB4 (Homo sapiens, UniProt P17483 148-234, V174I), sequence (P17483 148-234 V174I): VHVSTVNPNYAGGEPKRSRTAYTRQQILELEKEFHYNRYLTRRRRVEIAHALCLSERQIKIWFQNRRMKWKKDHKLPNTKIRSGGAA
# [10] = target: HOXC9 (Homo sapiens, UniProt P31274 178-260)
# HOXC9 (Homo sapiens, UniProt P31274 178-260), sequence (P31274 178-260): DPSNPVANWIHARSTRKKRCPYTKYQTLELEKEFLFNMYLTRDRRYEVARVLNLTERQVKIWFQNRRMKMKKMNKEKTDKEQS
# [11] = target: HOXC9 (Homo sapiens, UniProt P31274 178-260, R193K)
# HOXC9 (Homo sapiens, UniProt P31274 178-260, R193K), sequence (P31274 178-260 R193K): as the sequence (P31274 178-260) above, with R16K counted along it
# [12] = target: HOXA4 (Homo sapiens, UniProt Q00056 201-287)
# HOXA4 (Homo sapiens, UniProt Q00056 201-287), sequence (Q00056 201-287): as the sequence (Q00056 201-287 R217L) above, with L17R counted along it
# [13] = target: HOXC10 (Homo sapiens, UniProt Q9NYD6 254-340, K271E)
# HOXC10 (Homo sapiens, UniProt Q9NYD6 254-340, K271E), sequence (Q9NYD6 254-340 K271E): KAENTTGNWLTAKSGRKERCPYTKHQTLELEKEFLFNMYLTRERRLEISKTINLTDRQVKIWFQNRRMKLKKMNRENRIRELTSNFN
# [14] = target: HOXB9 (Homo sapiens, UniProt P17482 171-250, R186Q)
# HOXB9 (Homo sapiens, UniProt P17482 171-250, R186Q), sequence (P17482 171-250 R186Q): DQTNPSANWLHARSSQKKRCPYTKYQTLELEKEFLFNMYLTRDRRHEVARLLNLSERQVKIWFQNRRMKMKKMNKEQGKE
# [15] = target: HOXC9 (Homo sapiens, UniProt P31274 178-260, R222W)
# HOXC9 (Homo sapiens, UniProt P31274 178-260, R222W), sequence (P31274 178-260 R222W): as the sequence (P31274 178-260) above, with R45W counted along it
# [16] = target: HOXA7 (Homo sapiens, UniProt P31268 116-202, W177C)
# HOXA7 (Homo sapiens, UniProt P31268 116-202, W177C), sequence (P31268 116-202 W177C): as the sequence (P31268 116-202) above, with W62C counted along it
# [17] = target: HOXA4 (Homo sapiens, UniProt Q00056 201-287, W262F)
# HOXA4 (Homo sapiens, UniProt Q00056 201-287, W262F), sequence (Q00056 201-287 W262F): as the sequence (Q00056 201-287 R217L) above, with L17R, W62F counted along it
# [18] = target: HOXB6 (Homo sapiens, UniProt P17509 132-218)
# HOXB6 (Homo sapiens, UniProt P17509 132-218), sequence (P17509 132-218): as the sequence (P17509 132-218 K202E) above, with E71K counted along it
# [19] = target: T1, VENTX (Homo sapiens, UniProt O95231 78-163, R121Q)
# T1 sequence: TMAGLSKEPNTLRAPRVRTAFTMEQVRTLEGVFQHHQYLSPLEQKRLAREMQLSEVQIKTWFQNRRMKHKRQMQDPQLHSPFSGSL
# [20] = target: T2, VENTX (Homo sapiens, UniProt O95231 78-163)
# T2 sequence: T1 sequence with Q44R
# [21] = target: HOXC10 (Homo sapiens, UniProt Q9NYD6 254-340)
# HOXC10 (Homo sapiens, UniProt Q9NYD6 254-340), sequence (Q9NYD6 254-340): as the sequence (Q9NYD6 254-340 K271E) above, with E18K counted along it
# [22] = target: T3, VENTX (Homo sapiens, UniProt O95231 78-163, Y115F)
# T3 sequence: T1 sequence with Y38F, Q44R
# [23] = target: HOXA2 (Homo sapiens, UniProt O43364 129-215, R185T)
# HOXA2 (Homo sapiens, UniProt O43364 129-215, R185T), sequence (O43364 129-215 R185T): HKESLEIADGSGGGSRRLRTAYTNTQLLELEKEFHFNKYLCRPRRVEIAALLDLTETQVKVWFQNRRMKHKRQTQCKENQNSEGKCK
# [24] = target: HOXD13 (Homo sapiens, UniProt P35453 263-343, T313R)
# HOXD13 (Homo sapiens, UniProt P35453 263-343, T313R), sequence (P35453 263-343 T313R): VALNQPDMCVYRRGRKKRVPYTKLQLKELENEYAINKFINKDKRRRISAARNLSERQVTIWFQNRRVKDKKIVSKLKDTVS
# [25] = target: HOXA2 (Homo sapiens, UniProt O43364 129-215, R185K)
# HOXA2 (Homo sapiens, UniProt O43364 129-215, R185K), sequence (O43364 129-215 R185K): as the sequence (O43364 129-215 R185T) above, with T57K counted along it
# [26] = target: HOXD13 (Homo sapiens, UniProt P35453 263-343)
# HOXD13 (Homo sapiens, UniProt P35453 263-343), sequence (P35453 263-343): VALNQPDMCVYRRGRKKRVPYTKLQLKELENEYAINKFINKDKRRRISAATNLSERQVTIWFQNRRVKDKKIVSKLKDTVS
# [27] = target: VAX1 (Homo sapiens, UniProt Q5SQQ9 86-172)
# VAX1 (Homo sapiens, UniProt Q5SQQ9 86-172), sequence (Q5SQQ9 86-172): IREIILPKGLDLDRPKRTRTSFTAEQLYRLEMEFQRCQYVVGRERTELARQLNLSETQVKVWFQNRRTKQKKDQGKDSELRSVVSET
# [28] = target: HOXD13 (Homo sapiens, UniProt P35453 263-343, T313A)
# HOXD13 (Homo sapiens, UniProt P35453 263-343, T313A), sequence (P35453 263-343 T313A): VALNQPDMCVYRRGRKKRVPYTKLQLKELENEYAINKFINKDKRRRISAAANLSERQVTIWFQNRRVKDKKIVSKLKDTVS
# [29] = target: VAX1 (Homo sapiens, UniProt Q5SQQ9 86-172, T142I)
# VAX1 (Homo sapiens, UniProt Q5SQQ9 86-172, T142I), sequence (Q5SQQ9 86-172 T142I): as the sequence (Q5SQQ9 86-172) above, with T57I counted along it
# [30] = target: HOXA2 (Homo sapiens, UniProt O43364 129-215, Y150S)
# HOXA2 (Homo sapiens, UniProt O43364 129-215, Y150S), sequence (O43364 129-215 Y150S): as the sequence (O43364 129-215 R185T) above, with Y22S, T57R counted along it
# [31] = target: HOXA2 (Homo sapiens, UniProt O43364 129-215)
# HOXA2 (Homo sapiens, UniProt O43364 129-215), sequence (O43364 129-215): as the sequence (O43364 129-215 R185T) above, with T57R counted along it
# [32] = target: VAX1 (Homo sapiens, UniProt Q5SQQ9 86-172, K157R)
# VAX1 (Homo sapiens, UniProt Q5SQQ9 86-172, K157R), sequence (Q5SQQ9 86-172 K157R): as the sequence (Q5SQQ9 86-172) above, with K72R counted along it
# [33] = target: T4, PAX4 (Homo sapiens, UniProt O43316 9-242, F177Y)
# T4 sequence: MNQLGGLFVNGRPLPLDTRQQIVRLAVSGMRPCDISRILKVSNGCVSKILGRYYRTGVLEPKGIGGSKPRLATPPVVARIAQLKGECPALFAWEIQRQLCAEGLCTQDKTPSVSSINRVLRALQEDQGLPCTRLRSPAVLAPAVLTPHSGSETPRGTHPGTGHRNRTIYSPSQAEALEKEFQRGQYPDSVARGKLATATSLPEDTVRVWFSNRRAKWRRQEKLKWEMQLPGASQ
# HOXB4 (Homo sapiens, UniProt P17483 148-234), sequence (P17483 148-234): as the sequence (P17483 148-234 V174I) above, with I27V counted along it
# HOXC9 (Homo sapiens, UniProt P31274 178-260, K195R), sequence (P31274 178-260 K195R): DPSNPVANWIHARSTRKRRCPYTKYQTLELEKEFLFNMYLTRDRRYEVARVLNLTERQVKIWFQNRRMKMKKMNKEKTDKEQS
# HOXB9 (Homo sapiens, UniProt P17482 171-250, T197M), sequence (P17482 171-250 T197M): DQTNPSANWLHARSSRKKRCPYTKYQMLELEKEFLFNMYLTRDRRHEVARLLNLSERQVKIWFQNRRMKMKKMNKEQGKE
# HOXA4 (Homo sapiens, UniProt Q00056 201-287, W262R), sequence (Q00056 201-287 W262R): as the sequence (Q00056 201-287 R217L) above, with L17R, W62R counted along it
sequence,measurement,setting,value
ACCATTAA,binding signal,[1],"13.1 upbm affinity estimate (log intensity, higher = more binding, comparable within an allelic series)"
same,binding signal,[2],"10.1 upbm affinity estimate (log intensity, higher = more binding, comparable within an allelic series)"
same,binding signal,[3],"10.6 upbm affinity estimate (log intensity, higher = more binding, comparable within an allelic series)"
same,binding signal,[4],"12.7 upbm affinity estimate (log intensity, higher = more binding, comparable within an allelic series)"
same,binding signal,[5],"11.7 upbm affinity estimate (log intensity, higher = more binding, comparable within an allelic series)"
same,binding signal,[6],"10.1 upbm affinity estimate (log intensity, higher = more binding, comparable within an allelic series)"
same,binding signal,[7],"12 upbm affinity estimate (log intensity, higher = more binding, comparable within an allelic series)"
same,binding signal,[8],"11.8 upbm affinity estimate (log intensity, higher = more binding, comparable within an allelic series)"
same,binding signal,[9],"13.7 upbm affinity estimate (log intensity, higher = more binding, comparable within an allelic series)"
same,binding signal,[10],"12.7 upbm affinity estimate (log intensity, higher = more binding, comparable within an allelic series)"
same,binding signal,[11],"12.6 upbm affinity estimate (log intensity, higher = more binding, comparable within an allelic series)"
same,binding signal,[12],"14 upbm affinity estimate (log intensity, higher = more binding, comparable within an allelic series)"
same,binding signal,[13],"11.9 upbm affinity estimate (log intensity, higher = more binding, comparable within an allelic series)"
same,binding signal,[14],"11.6 upbm affinity estimate (log intensity, higher = more binding, comparable within an allelic series)"
same,binding signal,[15],"10.9 upbm affinity estimate (log intensity, higher = more binding, comparable within an allelic series)"
same,binding signal,[16],"8.92 upbm affinity estimate (log intensity, higher = more binding, comparable within an allelic series)"
same,binding signal,[17],"11.4 upbm affinity estimate (log intensity, higher = more binding, comparable within an allelic series)"
same,binding signal,[18],"12 upbm affinity estimate (log intensity, higher = more binding, comparable within an allelic series)"
CCCATTAA,binding signal,[1],"13 upbm affinity estimate (log intensity, higher = more binding, comparable within an allelic series)"
same,binding signal,[19],"12.1 upbm affinity estimate (log intensity, higher = more binding, comparable within an allelic series)"
same,binding signal,[2],"10.1 upbm affinity estimate (log intensity, higher = more binding, comparable within an allelic series)"
same,binding signal,[3],"10.4 upbm affinity estimate (log intensity, higher = more binding, comparable within an allelic series)"
same,binding signal,[4],"12.9 upbm affinity estimate (log intensity, higher = more binding, comparable within an allelic series)"
same,binding signal,[20],"13.1 upbm affinity estimate (log intensity, higher = more binding, comparable within an allelic series)"
same,binding signal,[5],"11.8 upbm affinity estimate (log intensity, higher = more binding, comparable within an allelic series)"
same,binding signal,[21],"12.2 upbm affinity estimate (log intensity, higher = more binding, comparable within an allelic series)"
same,binding signal,[22],"12 upbm affinity estimate (log intensity, higher = more binding, comparable within an allelic series)"
same,binding signal,[6],"9.99 upbm affinity estimate (log intensity, higher = more binding, comparable within an allelic series)"
same,binding signal,[23],"12.5 upbm affinity estimate (log intensity, higher = more binding, comparable within an allelic series)"
same,binding signal,[7],"11.9 upbm affinity estimate (log intensity, higher = more binding, comparable within an allelic series)"
same,binding signal,[8],"12.2 upbm affinity estimate (log intensity, higher = more binding, comparable within an allelic series)"
same,binding signal,[9],"13.5 upbm affinity estimate (log intensity, higher = more binding, comparable within an allelic series)"
same,binding signal,[10],"12.9 upbm affinity estimate (log intensity, higher = more binding, comparable within an allelic series)"
same,binding signal,[24],"10.6 upbm affinity estimate (log intensity, higher = more binding, comparable within an allelic series)"
same,binding signal,[11],"12.9 upbm affinity estimate (log intensity, higher = more binding, comparable within an allelic series)"
same,binding signal,[25],"13.1 upbm affinity estimate (log intensity, higher = more binding, comparable within an allelic series)"
same,binding signal,[26],"11.8 upbm affinity estimate (log intensity, higher = more binding, comparable within an allelic series)"
same,binding signal,[12],"13.7 upbm affinity estimate (log intensity, higher = more binding, comparable within an allelic series)"
same,binding signal,[13],"12.2 upbm affinity estimate (log intensity, higher = more binding, comparable within an allelic series)"
same,binding signal,[27],"12.9 upbm affinity estimate (log intensity, higher = more binding, comparable within an allelic series)"
same,binding signal,[28],"11.5 upbm affinity estimate (log intensity, higher = more binding, comparable within an allelic series)"
same,binding signal,[14],"12 upbm affinity estimate (log intensity, higher = more binding, comparable within an allelic series)"
same,binding signal,[15],"10.9 upbm affinity estimate (log intensity, higher = more binding, comparable within an allelic series)"
same,binding signal,[29],"12.5 upbm affinity estimate (log intensity, higher = more binding, comparable within an allelic series)"
same,binding signal,[30],"10.7 upbm affinity estimate (log intensity, higher = more binding, comparable within an allelic series)"
same,binding signal,[16],"8.83 upbm affinity estimate (log intensity, higher = more binding, comparable within an allelic series)"
same,binding signal,[17],"11.1 upbm affinity estimate (log intensity, higher = more binding, comparable within an allelic series)"
same,binding signal,[31],"12.1 upbm affinity estimate (log intensity, higher = more binding, comparable within an allelic series)"
same,binding signal,[32],"12.6 upbm affinity estimate (log intensity, higher = more binding, comparable within an allelic series)"
same,binding signal,[18],"12.3 upbm affinity estimate (log intensity, higher = more binding, comparable within an allelic series)"
ATCGATTA,binding signal,[1],"13.1 upbm affinity estimate (log intensity, higher = more binding, comparable within an allelic series)"
same,binding signal,[19],"11.7 upbm affinity estimate (log intensity, higher = more binding, comparable within an allelic series)"
same,binding signal,[20],"12.6 upbm affinity estimate (log intensity, higher = more binding, comparable within an allelic series)"
same,binding signal,[22],"11.3 upbm affinity estimate (log intensity, higher = more binding, comparable within an allelic series)"
same,binding signal,[23],"12.6 upbm affinity estimate (log intensity, higher = more binding, comparable within an allelic series)"
same,binding signal,[7],"12 upbm affinity estimate (log intensity, higher = more binding, comparable within an allelic series)"
same,binding signal,[9],"13.8 upbm affinity estimate (log intensity, higher = more binding, comparable within an allelic series)"
same,binding signal,[25],"13.1 upbm affinity estimate (log intensity, higher = more binding, comparable within an allelic series)"
same,binding signal,[33],"11 upbm affinity estimate (log intensity, higher = more binding, comparable within an allelic series)"
same,binding signal,[17],"11 upbm affinity estimate (log intensity, higher = more binding, comparable within an allelic series)"
